Results on eight compounds are retold here after PubChem BioAssay (EPA / NIEHS).

Each structure is given as a SMILES string. Where “and” joins values, the source holds several entries; their conditions need not be identical. Equal values may be shown once. Results filed as inconclusive are left out. Calls of active or inactive are those of the source. Rule for the calls, unless noted: active = hit-call score of the fitted dose curve at least 0.9, where 1 is the maximum; inactive = score below 0.9.

Read-out in experiment [1]: Monocyte Chemoattractant Protein-1 (MCP1), CCL2 (gene 6347)
Briefly: BSK_LPS_MCP1: BioMAP Diversity Plus: LPS Assay for Monocyte Chemoattractant Protein-1 (MCP1) Biomarker Activity (AID 2283081).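 For AC50: secreted MCP-1 protein quantified by ELISA in culture supernatant.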 The note with it: primary human HUVEC with PBMC; actives raise or lower the signal. A digest of the protocol:
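Human endothelial–PBMC co-cultures were dosed with chemical, then LPS-driven MCP-1 levels were quantified by ELISA at 24 h. Activity in either direction was fitted versus DMSO negative control.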

Experiment [2] in a line: BSK_LPS_PGE2: BioMAP Diversity Plus: LPS Assay for Prostaglandin E2 (PGE2) Biomarker Activity (AID 2283082).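 For AC50: secreted prostaglandin E2 measured by ELISA in LPS-stimulated co-culture.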 The note with it: primary human HUVEC with PBMC; actives raise or lower the signal. The method in brief: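 Primary human endothelial cells and blood mononuclear cells, co-cultured with LPS, receive test chemical; PGE2 ELISA follows at 24 h, with SRB-stained parallel cultures flagging cytotoxicity.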

Read-out in experiment [3]: Macrophage colony-stimulating factor (MCSF), CSF1 (gene 1435)
Briefly: BSK_LPS_MCSF: BioMAP Diversity Plus: LPS Assay for Macrophage colony-stimulating factor (MCSF) Biomarker Activity (AID 2283083). The note with it: primary human HUVEC with PBMC; actives raise or lower the signal. A digest of the protocol: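 ELISA readout of M-CSF after 24 h compound exposure in a human endothelial/PBMC co-culture. Activity, in either direction, is fitted relative to DMSO vehicle.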

Read-out in experiment [4]: Tissue Factor, F3 (gene 2152)
Briefly: BSK_LPS_TissueFactor: BioMAP Diversity Plus: LPS Assay for Tissue Factor Biomarker Activity (AID 2283084). Particulars: primary human HUVEC with PBMC; actives raise or lower the signal. A digest of the protocol: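 ELISA signal for cell-surface Tissue Factor (CD142) was read 24 h after compound dosing of an LPS-stimulated human endothelial–PBMC primary co-culture. Gain or loss of signal was scored relative to DMSO.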

Read-out in experiment [5]: Vascular cell adhesion molecule 1 (VCAM1), VCAM1 (gene 7412)
Briefly: BSK_LPS_VCAM1: BioMAP Diversity Plus: LPS Assay for Vascular cell adhesion molecule 1 (VCAM1) Biomarker Activity (AID 2283086). The note with it: primary human HUVEC with PBMC; actives raise or lower the signal. A digest of the protocol: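 Measured by ELISA: VCAM-1 in LPS-activated HUVEC/PBMC co-cultures 24 h after treatment. Values reflect bidirectional fitting with DMSO as baseline.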

Read-out in another experiment: CD38, CD38 (gene 952)
As to the kind of experiment: BSK_SAg_CD38: BioMAP Diversity Plus: SAg Assay for CD38 Biomarker Activity (AID 2283087). The note with it: primary human HUVEC with PBMC; actives raise or lower the signal. A digest of the protocol: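 Measures CD38 on a human endothelial/PBMC co-culture driven by SEB and TSST-1, 24 h after compound exposure, using ELISA with fluorescence detection; DMSO defines baseline for bidirectional curve fitting.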

Read-out in another experiment: CD40, CD40 (gene 958)
As to the kind of experiment: BSK_SAg_CD40: BioMAP Diversity Plus: SAg Assay for CD40 Biomarker Activity (AID 2283088). Particulars: primary human HUVEC with PBMC; actives raise or lower the signal. A digest of the protocol: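 Compounds were dosed onto a human primary endothelial–PBMC co-culture, and after 24 h CD40 was quantified by ELISA using a fluorescence signal. Activity in either direction was fitted relative to DMSO.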

Read-out in another experiment: CD69, CD69 (gene 969)
As to the kind of experiment: BSK_SAg_CD69: BioMAP Diversity Plus: SAg Assay for CD69 Biomarker Activity (AID 2283089).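 For AC50: cell surface CD69 protein quantified by ELISA with fluorescence detection.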 Particulars: primary human HUVEC with PBMC; actives raise or lower the signal. The method in brief: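 Endothelial/PBMC co-culture; chemical added; 24 h incubation; CD69 ELISA with fluorescence detection; bidirectional fit vs DMSO.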

Read-out in experiment [6]: Monocyte Chemoattractant Protein-1 (MCP1), CCL2 (gene 6347)
Briefly: BSK_SAg_MCP1: BioMAP Diversity Plus: SAg Assay for Monocyte Chemoattractant Protein-1 (MCP1) Biomarker Activity (AID 2283090). Particulars: primary human HUVEC with PBMC; actives raise or lower the signal. The method in brief:
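Values derive from bidirectional fitting of ELISA-measured MCP1 against DMSO controls. Readings were taken 24 h after dosing human vascular endothelial cells co-cultured with peripheral blood mononuclear cells under superantigen stimulation.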

Read-out in experiment [7]: E-selectin (Homo sapiens) (UniProt P16581)
As to the kind of experiment: BSK_SAg_Eselectin: BioMAP Diversity Plus: SAg Assay for Eselectin Biomarker Activity (AID 2283091). The note with it: primary human HUVEC with PBMC; actives raise or lower the signal. A digest of the protocol:
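Co-culture: HUVEC + PBMC. Dose compound; 24 h. ELISA for E-selectin. Bidirectional fit vs DMSO.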

Read-out in experiment [8]: Monokine induced gamma interferon (MIG), CXCL9 (gene 4283)
Briefly: BSK_SAg_MIG: BioMAP Diversity Plus: SAg Assay for Monokine induced gamma interferon (MIG) Biomarker Activity (AID 2283092). Particulars: primary human HUVEC with PBMC; actives raise or lower the signal. A digest of the protocol:
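Measures CXCL9 protein by ELISA in a human vascular primary-cell co-culture (umbilical vein endothelium with PBMC) 24 h after chemical addition. Activity is scored up or down from the DMSO control.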

A short description of experiment [9]: BSK_SAg_PBMCCytotoxicity: PBMC Cytotoxicity Assessment in the BioMAP Diversity Plus: SAg Assay (AID 2283093).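 For AC50: PBMC superantigen activated with SEB plus TSST-1 one hour after compound addition.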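 Note: PBMC viability measured as Alamar Blue reduction fluorescence at 546/580 nm; fitted both ways against DMSO so a hit may be loss or gain of signal.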 Particulars: primary human HUVEC with PBMC. The method in brief:
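Alamar Blue reduction (6 h, 546/580 nm) reports PBMC cytotoxicity after 90 h superantigen activation (SEB, TSST-1; 20 ng/mL final each) with 1 h compound pre-treatment. Gain or loss of signal fitted versus DMSO.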

Read-out in experiment [10]: Interleukin-8 (IL8), CXCL8 (gene 3576)
As to the kind of experiment: BSK_SAg_IL8: BioMAP Diversity Plus: SAg Assay for Interleukin-8 (IL8) Biomarker Activity (AID 2283094). Particulars: primary human HUVEC with PBMC; actives raise or lower the signal. The method in brief:
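Primary human endothelial cells with PBMC, exposed 24 h; IL-8 determined by ELISA, analysed bidirectionally relative to DMSO.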

Experiment [11] in a line: BSK_SAg_Proliferation: Cell Proliferation Assessment in the BioMAP Diversity Plus: SAg Assay (AID 2283095).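 Note: relative cell number as total protein by SRB absorbance in sub-confluent culture.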 The note with it: primary human HUVEC with PBMC. The method in brief:
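A human primary co-culture of umbilical vein endothelium and blood mononuclear cells receives compound; relative cell number is quantified at 96 h by SRB staining and 560 nm absorbance, with DMSO-referenced bidirectional curve fitting.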

Experiment [12] in a line: BSK_SAg_SRB: Viability Assessment in the BioMAP Diversity Plus: SAg Assay (AID 2283096).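 Note: cells read one day after compound addition; hits may be either gain or loss of signal compared with DMSO.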 The note with it: primary human HUVEC with PBMC. A digest of the protocol:
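This overt-cytotoxicity endpoint quantifies protein in human endothelial/PBMC co-cultures at 24 h using SRB absorbance (560 nm) after trichloroacetic acid fixation. Values reflect signal change from the DMSO negative control, fitted bidirectionally.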

Read-out in experiment [13]: Tumor necrosis factor (Homo sapiens) (UniProt P01375)
As to the kind of experiment: BSK_LPS_TNFa: BioMAP Diversity Plus: LPS Assay for Tumour Necrosis Factor alpha (TNFa) Biomarker Activity (AID 2283085). The note with it: primary human HUVEC with PBMC; actives raise or lower the signal. A digest of the protocol:
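ELISA-based TNFa endpoint in a human endothelial–PBMC co-culture sampled 24 h post-exposure. Curves were fitted in both directions using DMSO as baseline of activity.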

Experiment [14] deals with human CYP19A1, CYP19A1 (gene 1588) (UniProt P11511). Briefly: NVS_ADME_hCYP19A1: NovaScreen (NVS) CYP450-related Enzyme Activity (ADME) Assay for human CYP19A1 (AID 2283098; active = hit-call score of the fitted dose curve at least 0.9, where 1 is the maximum). A digest of the protocol:
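Compounds were first screened at 10 uM in duplicate against purified enzyme, with a fluorogenic substrate and fluorescence intensity detection after 0.5 h. Inhibition appears as reduced signal against acetonitrile control.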

Sequence of E-selectin (Homo sapiens) (P16581 whole entry, looked up): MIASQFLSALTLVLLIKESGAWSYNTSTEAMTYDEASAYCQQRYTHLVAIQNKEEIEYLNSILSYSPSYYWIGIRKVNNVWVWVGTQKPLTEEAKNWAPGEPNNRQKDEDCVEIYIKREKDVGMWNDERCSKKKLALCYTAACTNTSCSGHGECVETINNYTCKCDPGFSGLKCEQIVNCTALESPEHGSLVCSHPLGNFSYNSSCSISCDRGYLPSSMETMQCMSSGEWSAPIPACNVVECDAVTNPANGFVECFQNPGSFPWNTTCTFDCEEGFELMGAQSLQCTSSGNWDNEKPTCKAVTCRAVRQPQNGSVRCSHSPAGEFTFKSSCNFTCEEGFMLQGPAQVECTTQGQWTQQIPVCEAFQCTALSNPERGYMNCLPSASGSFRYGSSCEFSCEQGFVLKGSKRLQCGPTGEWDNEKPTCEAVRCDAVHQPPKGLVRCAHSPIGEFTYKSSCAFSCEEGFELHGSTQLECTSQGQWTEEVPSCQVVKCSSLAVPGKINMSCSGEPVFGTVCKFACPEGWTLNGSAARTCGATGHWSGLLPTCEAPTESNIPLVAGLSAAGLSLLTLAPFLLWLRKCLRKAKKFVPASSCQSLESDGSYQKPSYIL
Sequence of human CYP19A1, CYP19A1 (gene 1588) (P11511 whole entry, looked up): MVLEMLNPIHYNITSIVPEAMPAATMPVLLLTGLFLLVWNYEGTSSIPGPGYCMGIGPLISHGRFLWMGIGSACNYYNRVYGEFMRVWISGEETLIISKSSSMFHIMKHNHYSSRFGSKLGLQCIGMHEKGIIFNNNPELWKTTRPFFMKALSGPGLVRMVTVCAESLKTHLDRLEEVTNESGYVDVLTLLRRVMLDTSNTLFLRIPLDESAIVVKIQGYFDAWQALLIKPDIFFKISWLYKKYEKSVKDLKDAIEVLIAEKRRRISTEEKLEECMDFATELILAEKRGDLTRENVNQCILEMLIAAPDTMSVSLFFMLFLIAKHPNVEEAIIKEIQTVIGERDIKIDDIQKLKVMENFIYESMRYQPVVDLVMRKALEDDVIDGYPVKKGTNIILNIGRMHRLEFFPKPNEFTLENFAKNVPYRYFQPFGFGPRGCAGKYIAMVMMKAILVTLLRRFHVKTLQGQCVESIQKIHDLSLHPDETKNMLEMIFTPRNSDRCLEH
Sequence of Tumor necrosis factor (Homo sapiens) (P01375 whole entry, looked up): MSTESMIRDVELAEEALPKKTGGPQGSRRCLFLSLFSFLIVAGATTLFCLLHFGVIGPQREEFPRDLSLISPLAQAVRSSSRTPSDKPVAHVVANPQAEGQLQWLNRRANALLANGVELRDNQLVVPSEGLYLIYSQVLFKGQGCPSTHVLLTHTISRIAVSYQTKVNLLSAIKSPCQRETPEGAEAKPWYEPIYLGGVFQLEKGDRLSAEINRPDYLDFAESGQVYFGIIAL

With `CCOC(=O)CN[C@@H](C(=O)N1CC[C@H]1C(=O)NCc1ccc(/C(N)=N/O)cc1)C1CCCCC1`, the outcome in experiment [1] was “inactive”; in experiment [2], “inactive”; in experiment [3], “inactive”; in experiment [4], “inactive”; in experiment [5], “inactive”; in the experiment with CD38, CD38 (gene 952), “inactive”. The outcome with CD40, CD40 (gene 958) is “inactive”; in the experiment with CD69, CD69 (gene 969) it was “inactive”; in experiment [6], “inactive”; in experiment [7], “inactive”; in experiment [8], “inactive”; in [9], “inactive”. The outcome in [10], in experiment [11] and in experiment [12] was inactive.
The term AC50 denotes the midpoint of the concentration-response curve, whichever way the signal moves. As to `Oc1ccc(Cc2ccccc2O)cc1`, the outcome in [1] is “inactive”; in experiment [3], “inactive”; in [4], “inactive”; in experiment [5], “inactive”; with CD38, CD38 (gene 952) it was “inactive”; in the experiment with CD40, CD40 (gene 958), “inactive”. The outcome was “inactive” with CD69, CD69 (gene 969); “inactive” in [6]; “inactive” in [7]; “inactive” in experiment [8]; “inactive” in [9]; “inactive” in [10]. Moreover, the outcome in [11] and in experiment [12] was inactive. For the same compound, the half-maximal activity concentration (AC50) in [2] was 1.77 µM (active) and 3.97 µM (active).
As for `CC(=O)Nc1ccc(O)cc1`, the outcome in experiment [1] is “inactive”; in experiment [2] it was “inactive”; in experiment [3] it was “inactive”; in experiment [4] it was “inactive”; in experiment [13], “inactive”; with CD38, CD38 (gene 952), “inactive”. Moreover, the outcome with CD40, CD40 (gene 958) is “inactive”; with CD69, CD69 (gene 969), “inactive”; in [6], “inactive”; in [8] it was “inactive”; in [9], “inactive”; in experiment [10], “inactive”. Further, the result in [11] and in experiment [12] was inactive.
As to `C=COC(=O)C(C)(C)CCCCCC`, the half-maximal activity concentration (AC50) is 31 µM (active) in [1]; 32.4 µM (active) in [3]; 32.5 µM (active) in [4]; 4.12 µM (active) with CD40, CD40 (gene 958); 20 µM (active) with CD69, CD69 (gene 969); 31.1 µM (active) in [6]. Moreover, the AC50 in experiment [7] was 32.2 µM (active); in experiment [9] it was 36.8 µM (active); in experiment [11], 30.7 µM (active); in experiment [12] it was 36.1 µM (active). For the same compound, the outcome in experiment [2] is “inactive”; in the experiment with CD38, CD38 (gene 952), “inactive”; in experiment [8] it was “inactive”; in experiment [10], “inactive”.
As to `CCC(C)c1ccccc1O` (stereo unspecified), the outcome in [1] was “inactive”; in experiment [3], “inactive”; in [4], “inactive”; with CD38, CD38 (gene 952), “inactive”; with CD40, CD40 (gene 958), “inactive”; in the experiment with CD69, CD69 (gene 969), “inactive”. Moreover, the result in experiment [6], in [7], in experiment [8], in [9], in [10] and in [11] was inactive. The result in experiment [12] was inactive. Besides, the AC50 in [2] is 3.28 µM (active).
Consider `C=CC(C)(CCC=C(C)C)OC(C)=O` (stereo unspecified), for which the outcome was “inactive” in experiment [1]; “inactive” in experiment [2]; “inactive” in experiment [3]; “inactive” in experiment [4]; “inactive” with CD38, CD38 (gene 952); “inactive” with CD40, CD40 (gene 958). Further, the outcome with CD69, CD69 (gene 969) was “inactive”; in [6] it was “inactive”; in [7], “inactive”; in experiment [8], “inactive”; in [9], “inactive”; in experiment [10], “inactive”. Moreover, the result in [11] and in experiment [12] was inactive.
As for `CCCCCCc1ccc(N)cc1`, in experiment [14], the compound was classed as inactive.
Regarding `C=CC(=O)OCCC(F)(F)C(F)(F)C(F)(F)C(F)(F)C(F)(F)C(F)(F)C(F)(F)C(F)(F)F`, the outcome is “inactive” in experiment [1]; “inactive” in experiment [2]; “inactive” in [3]; “inactive” in experiment [4]; “inactive” with CD38, CD38 (gene 952); “inactive” in the experiment with CD40, CD40 (gene 958). Besides, the outcome with CD69, CD69 (gene 969) is “inactive”; in [6], “inactive”; in experiment [7], “inactive”; in experiment [8], “inactive”; in experiment [9], “inactive”; in experiment [10] it was “inactive”. Besides, the outcome in [11] and in [12] was inactive.
